From PubChem BioAssay (Tox21)
Records with an inconclusive call do not appear. Calls of active or inactive are those of the source. Unless noted, calls follow the shape of the dose curve; as a rule, active = well fitted curve in the direction sought with a large enough effect in the repeat runs; inconclusive = weak or mixed curves; inactive = no such curve, though single readings can be large; an effect the other way counts as inactive or inconclusive.

Tests used:
[1] = A CellTox Green Cytotoxicity Assay to monitor cytotoxicity in HepG2 cells - 8 hour (AID 1224890); also: nearly all actives have a fitted effect of over 45% in size
Method in brief: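 Nonlytic assay: viable cells exclude the dye, so fluorescence scales with cell death. HepG2 at 600 cells/well, compounds added after 5 h, signal read across 40 h.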

[2] = qHTS assay to identify small molecule antagonists of the estrogen receptor alpha (ER-alpha) signaling pathway using the BG1 cell line in the presence of 0.1 nM 17-beta-estradiol - cell viability counter screen (AID 1259241); also: nearly all actives have a fitted effect of over 40% in size
Method in brief: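 The cell line endogenously expresses full-length ER-alpha and carries four EREs driving luciferase. Cells are cultured 5 days hormone-free, treated 22 hr with compounds and 0.1 nM estradiol, then viability is read by fluorescence.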

[3] = qHTS assay to identify small molecule antagonists of the androgen receptor (AR) signaling pathway using the MDA cell line in the presence of 0.5 nM R1881 - cell viability counter screen (AID 1259242); also: nearly all actives have a fitted effect of over 45% in size
Method in brief: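 R1881 at 0.5 nM final stimulated MDA-kb2 cells during 16 hr compound treatment at 37C. Cytotoxicity read: CellTiter-Fluor fluorescence after 30 min.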

[4] = target: Estrogen receptor (Homo sapiens) (UniProt P03372); assay: qHTS assay to identify small molecule antagonists of the estrogen receptor alpha (ER-alpha) signaling pathway using the BG1 cell line in the presence of 0.1 nM 17-beta-estradiol (AID 1259244); also: nearly all actives have a fitted effect of over 50% in size
Method in brief: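 VM7Luc4E2; 4xERE-luciferase; 0.1 nM E2 final; 22 h co-incubation, 37C; ONE-Glo luminescence after 30 min at room temperature.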

[5] = qHTS assay to identify small molecule HDAC inhibitors (AID 1259364);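 also: wild-type HCT-116 cells with endogenous class I/II HDAC activity; top concentration of the series differs between compounds; nearly all actives have a fitted effect of over 45% in size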
Method in brief: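 Relative class I and II HDAC activity is taken from the luminogenic signal in HCT-116 cells, with compound exposure 2 hr and reagent development 30 min at room temperature.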

[6] = qHTS assay to identify small molecule HDAC inhibitors - cell viability counter screen (AID 1259365); also: series mostly up to about 92 µM; nearly all actives have a fitted effect of over 50% in size
Method in brief: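 Viability readout: CellTiter-Glo luminescence. Wild-type HCT-116 cells, 2hr compound treatment following overnight attachment at 37 C.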

[7] = qHTS assay to identify small molecule agonists of the sonic hedgehog signaling (Shh) pathway - cell viability counter screen (AID 1259366); also: nearly all actives have a fitted effect of over 50% in size
Method in brief: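 Viability measured fluorometrically (CellTiter-Fluor, 1hr, 37C) in 3T3 Gli1-Luc reporter cells after 23hr compound exposure within a 24hr incubation at 37C/5% CO2.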

[8] = qHTS assay to identify small molecule antagonists of the sonic hedgehog signaling (Shh) pathway - cell viability counter screen (AID 1259367); also: nearly all actives have a fitted effect of over 55% in size
Method in brief: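 Seed 3T3 Gli1-Luc cells at 2,000 per well; incubate 4 hr; add compound in DMSO, then conditioned medium; incubate at 37C with 5% CO2; add CellTiter-Fluor after 23 hr; read fluorescence 1 hr later.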

[9] = qHTS assay to identify small molecule agonists of the sonic hedgehog signaling (Shh) pathway (AID 1259368; calls by dose curve;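 also: NIH/3T3-derived 3T3Gli1-Luc cells carrying a stable Gli1-driven firefly luciferase reporter; series mostly up to about 92 µM; nearly all actives have a fitted effect of over 15% in size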)
Method in brief: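 Mouse fibroblast (NIH/3T3) reporter cells with stably integrated Gli1-Luc were treated 24 hr with compound; firefly luciferase luminescence served as the read-out.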

[10] = qHTS assay to identify small molecule antagonists of the sonic hedgehog signaling (Shh) pathway (AID 1259369; calls by dose curve; also: nearly all actives have a fitted effect of over 45% in size; also: potency is read from the fitted curve at half-maximal effect)
Method in brief: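 Conditioned medium drives Shh signalling in 3T3Gli1-Luc cells; compounds in DMSO co-applied, 24hr at 37 C, then luciferase luminescence.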

[11] = target: Estrogen receptor beta (Homo sapiens) (UniProt Q92731); assay: qHTS assay to identify small molecule agonists of the estrogen receptor beta (ER-beta) signaling pathway (AID 1259377; active = well fitted activation curve with a large enough effect in the signal ratio in the repeat runs, not every such curve was filed as active; the % refers to the signal ratio)
Method in brief: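 A UAS-controlled beta-lactamase reporter in ER-beta-UAS-bla HEK293T cells reports receptor activation. Compounds act for 16 hr at 37C in 2% charcoal-stripped serum, and a FRET substrate is read by fluorescence after 2 hours.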

[12] = target: Estrogen receptor beta (Homo sapiens) (UniProt Q92731); assay: qHTS assay to identify small molecule antagonists of the estrogen receptor beta (ER-beta) signaling pathway (AID 1259378; active = well fitted inhibition curve with a large enough effect in the signal ratio in the repeat runs, not every such curve was filed as active; the % refers to the signal ratio)
Method in brief: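 ER-beta-UAS-bla HEK293T cells in 2% charcoal-stripped FBS medium treated with compound plus 1nM final 17-beta-estradiol for 16 hr at 37C. Beta-lactamase reporter read by FRET substrate fluorescence after 2 hours at room temperature.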

[13] = qHTS assay to identify small molecule agonists of the androgen receptor (AR) signaling pathway in the presence of an antagonist - cell viability counter screen (AID 1259379);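 also: MDA-kb2 human breast cancer cells carrying an MMTV luciferase reporter; series mostly up to about 92 µM; nearly all actives have a fitted effect of over 25% in size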
Method in brief: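 A CellTiter-Fluor read-out measured viability of MDA-kb2 reporter cells (MMTV promoter with AR and GR response elements). Treatment: nilutamide 3.0uM final with compounds at 15 concentrations, 16 hr, 37C, 0% CO2.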

[14] = qHTS assay to identify small molecule agonists of the estrogen receptor beta (ER-beta) signaling pathway - cell viability counter screen (AID 1259380); also: nearly all actives have a fitted effect of over 30% in size
Method in brief: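 Cells used were ER-beta-UAS-bla HEK293T in medium with 2% charcoal-stripped FBS. They were treated for 16 hr at 37C. Viability came from CellTiter-Glo luminescence.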

[15] = qHTS assay to identify small molecule antagonists of the estrogen receptor beta (ER-beta) signaling pathway - cell viability counter screen (AID 1259382); also: series mostly up to about 92 µM; nearly all actives have a fitted effect of over 55% in size
Method in brief: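 Agonist-stimulated (1nM E2) ER-beta-UAS-bla HEK293T cells are incubated with library compounds for 16 hr at 37C. Cell viability is then assessed in the reporter-assay wells by adding CellTiter-Glo and reading luminescence after 30 min.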

[16] = target: Estrogen receptor (Homo sapiens) (UniProt P03372); assay: qHTS assay to identify small molecule agonists of the estrogen receptor alpha (ER-alpha) signaling pathway in the presence of an antagonist (AID 1259383; calls by dose curve; also: top concentration of the series differs between compounds; nearly all actives have a fitted effect of over 15% in size)
Method in brief: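 Using VM7Luc4E2 cells seeded 24hr before treatment, antagonist ICI-182,780 (10.0nM final) was added, followed by compounds at 15 concentrations. Plates incubated 22hr; ONE-Glo luminescence quantified reporter activity.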

[17] = qHTS assay to identify small molecule agonists or antagonists of the thyroid stimulating hormone receptor (TSHR) signaling pathway - wild type cell line counter screen (AID 1259384; calls by dose curve)
Method in brief: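 Wild-type Hek293 cells, 800/well, 18 h at 37C, then compound with Ro20-1724 for 30 min RT. cAMP by HTRF (cAMP-d2/anti-cAMP cryptate), 1 h RT, fluorescence read. 15 concentrations, triplicates.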

[18] = target: Androgen receptor (Homo sapiens) (UniProt P10275); assay: qHTS assay to identify small molecule antagonists of the androgen receptor (AR) signaling pathway using the MDA cell line in the presence of 0.5 nM R1881 (AID 1259243); also: nearly all actives have a fitted effect of over 50% in size
Method in brief: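 We exposed MDA-kb2 cells to compounds under 0.5 nM R1881 stimulation for 16 hr at 37C and quantified MMTV-driven luciferase by luminescence.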

[19] = target: Androgen receptor (Homo sapiens) (UniProt P10275); assay: qHTS assay to identify small molecule agonists of the androgen receptor (AR) signaling pathway in the presence of an antagonist (AID 1259381; calls by dose curve; also: nearly all actives have a fitted effect of over 15% in size)
Method in brief: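 Using human MDA-kb2 cells with an MMTV promoter–luciferase construct (AR and GR response elements), agonist activity is scored under 3.0uM nilutamide (final) co-treatment; 16hr incubation, 37C, luminescence readout via ONE-Glo.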

[20] = qHTS assay to identify small molecule phospholipidosis (PLD) inducers (AID 1259344; active = well fitted curve in the direction sought with a large enough effect; an effect the other way counts as inactive or inconclusive)
Method in brief: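 Quantitative HTS in HepG2: compound plus LipidTOX Red dye for 24 h, paraformaldehyde fixation with Hoechst 33342, widefield high-content imaging; amiodarone as positive and DMSO as negative control.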

Measured: Potency

Androgen receptor (Homo sapiens), sequence (P10275 whole entry, looked up): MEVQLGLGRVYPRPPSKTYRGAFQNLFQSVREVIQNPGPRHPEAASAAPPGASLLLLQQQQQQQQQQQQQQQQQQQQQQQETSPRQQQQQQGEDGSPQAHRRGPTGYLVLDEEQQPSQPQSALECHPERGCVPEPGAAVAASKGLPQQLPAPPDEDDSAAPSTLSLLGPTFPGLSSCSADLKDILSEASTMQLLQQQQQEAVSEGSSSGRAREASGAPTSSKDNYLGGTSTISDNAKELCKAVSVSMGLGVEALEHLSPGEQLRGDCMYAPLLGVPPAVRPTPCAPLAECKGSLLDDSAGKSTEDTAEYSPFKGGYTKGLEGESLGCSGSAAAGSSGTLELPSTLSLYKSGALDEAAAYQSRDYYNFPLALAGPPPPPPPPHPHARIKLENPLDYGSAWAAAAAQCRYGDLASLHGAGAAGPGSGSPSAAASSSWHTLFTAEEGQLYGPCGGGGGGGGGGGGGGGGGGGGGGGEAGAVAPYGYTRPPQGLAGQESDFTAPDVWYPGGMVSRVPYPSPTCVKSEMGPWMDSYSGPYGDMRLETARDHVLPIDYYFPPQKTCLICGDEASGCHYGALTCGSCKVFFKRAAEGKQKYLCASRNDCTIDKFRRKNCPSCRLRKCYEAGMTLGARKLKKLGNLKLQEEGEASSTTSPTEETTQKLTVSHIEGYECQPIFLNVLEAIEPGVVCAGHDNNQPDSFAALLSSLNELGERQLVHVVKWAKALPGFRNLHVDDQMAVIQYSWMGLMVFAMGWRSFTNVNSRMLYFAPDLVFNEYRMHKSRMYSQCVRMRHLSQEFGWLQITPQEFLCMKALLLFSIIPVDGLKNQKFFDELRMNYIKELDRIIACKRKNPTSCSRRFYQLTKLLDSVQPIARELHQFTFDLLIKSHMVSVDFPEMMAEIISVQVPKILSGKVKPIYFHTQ
Estrogen receptor (Homo sapiens), sequence (P03372 whole entry, looked up): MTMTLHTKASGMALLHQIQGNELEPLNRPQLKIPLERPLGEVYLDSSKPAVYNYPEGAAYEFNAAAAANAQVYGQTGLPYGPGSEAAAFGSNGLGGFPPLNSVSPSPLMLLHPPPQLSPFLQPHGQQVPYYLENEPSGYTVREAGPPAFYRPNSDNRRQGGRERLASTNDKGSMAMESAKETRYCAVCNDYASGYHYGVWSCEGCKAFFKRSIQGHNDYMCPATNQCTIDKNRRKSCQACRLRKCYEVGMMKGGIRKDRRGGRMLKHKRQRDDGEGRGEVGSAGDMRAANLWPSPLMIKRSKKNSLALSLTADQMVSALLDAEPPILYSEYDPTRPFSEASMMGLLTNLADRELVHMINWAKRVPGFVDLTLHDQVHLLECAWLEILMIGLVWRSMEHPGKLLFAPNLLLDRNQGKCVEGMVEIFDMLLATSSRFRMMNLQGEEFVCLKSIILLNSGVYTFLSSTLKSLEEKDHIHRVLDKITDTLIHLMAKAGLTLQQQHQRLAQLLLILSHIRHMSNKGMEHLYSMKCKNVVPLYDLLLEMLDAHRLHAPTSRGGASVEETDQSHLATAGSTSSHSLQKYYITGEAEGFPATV
Estrogen receptor beta (Homo sapiens), sequence (Q92731 whole entry, looked up): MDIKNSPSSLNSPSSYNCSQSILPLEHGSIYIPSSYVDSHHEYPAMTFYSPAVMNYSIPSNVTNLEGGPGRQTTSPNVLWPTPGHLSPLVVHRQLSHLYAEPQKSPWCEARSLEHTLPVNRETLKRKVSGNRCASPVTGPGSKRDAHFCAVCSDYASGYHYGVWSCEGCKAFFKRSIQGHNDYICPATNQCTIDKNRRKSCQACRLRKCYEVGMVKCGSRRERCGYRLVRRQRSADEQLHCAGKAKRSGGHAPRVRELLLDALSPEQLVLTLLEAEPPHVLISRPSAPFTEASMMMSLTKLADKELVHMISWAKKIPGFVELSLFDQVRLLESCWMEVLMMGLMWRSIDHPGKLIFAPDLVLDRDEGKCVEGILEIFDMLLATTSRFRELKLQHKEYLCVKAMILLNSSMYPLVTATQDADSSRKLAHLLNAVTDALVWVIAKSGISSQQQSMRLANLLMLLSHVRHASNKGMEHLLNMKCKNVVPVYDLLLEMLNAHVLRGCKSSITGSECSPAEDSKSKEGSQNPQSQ

N#Cc1ccccn1
inactive: [1] | [2] | [3] | [4] | [5] | [6] | [7] | [8] | [9] | [10] | [11] | [12] | [13] | [14] | [15] | [16] | [17]

O=C(O)C(Br)Br
inactive: [1] | [2] | [3] | [4] | [5] | [6] | [7] | [8] | [9] | [10] | [11] | [12] | [13] | [14] | [15] | [16]

CNC(=O)O/N=C(\SC)C(=O)N(C)C
inactive: [1] | [2] | [3] | [18] | [4] | [5] | [7] | [8] | [9] | [10] | [11] | [12] | [14] | [19] | [15] | [16] | [17]

COS(=O)(=O)OC
inactive: [1] | [2] | [3] | [4] | [5] | [6] | [7] | [8] | [9] | [10] | [13] | [14] | [15] | [16]

Cl/C=C/Cl
inactive: [1] | [2] | [3] | [4] | [5] | [7] | [8] | [9] | [10] | [13] | [14] | [15] | [16] | [17]

COc1nc(NC(C)C)nc(NC(C)C)n1
inactive: [1] | [2] | [3] | [4] | [5] | [7] | [8] | [9] | [11] | [12] | [13] | [14] | [15] | [16] | [17]

O=C(O)C1C(C(=O)O)C2(Cl)C(Cl)=C(Cl)C1(Cl)C2(Cl)Cl (stereo not given)
inactive: [1] | [2] | [3] | [4] | [5] | [6] | [7] | [8] | [9] | [10] | [11] | [12] | [13] | [14] | [15] | [16] | [17]

Cc1cc(O)ccc1Cl
inactive: [1] | [2] | [3] | [4] | [20] | [5] | [6] | [7] | [8] | [9] | [10] | [11] | [12] | [13] | [14] | [15] | [16] | [17]

COP(=S)(OC)SCN1C(=O)c2ccccc2C1=O
inactive: [1] | [2] | [3] | [20] | [5] | [6] | [7] | [8] | [9] | [11] | [12] | [13] | [14] | [15] | [17]
active: [10] 54.5 µM

CCCOC(=O)c1ccccc1C(=O)OCCC
inactive: [1] | [2] | [3] | [4] | [5] | [7] | [8] | [9] | [10] | [13] | [14] | [15] | [16]

O=C(O)Cc1ccccc1
inactive: [1] | [2] | [3] | [4] | [20] | [5] | [6] | [7] | [8] | [9] | [10] | [13] | [14] | [15] | [16]

ClC(Cl)c1ccccc1
inactive: [1] | [2] | [3] | [4] | [5] | [6] | [7] | [8] | [9] | [10] | [13] | [14] | [15] | [16]

CC(C)CCCCCCOC(=O)c1ccccc1C(=O)OCCCCCCC(C)C
inactive: [1] | [2] | [3] | [18] | [4] | [5] | [6] | [7] | [8] | [9] | [10] | [13] | [14] | [19] | [15] | [16] | [17]

NNc1ccccc1
inactive: [1] | [2] | [3] | [20] | [5] | [6] | [7] | [8] | [9] | [10] | [11] | [12] | [13] | [14] | [15] | [17]

FC(F)(F)c1ccc(Cl)cc1
inactive: [1] | [2] | [3] | [4] | [5] | [7] | [8] | [9] | [10] | [11] | [12] | [13] | [14] | [15] | [16] | [17]
